# Peg3 promoter – Peg3 promoter-driven luciferase inhibitors, primary screen, cell-based, HeLa, luciferase luminescence | HeLa PEG-Prom luciferase reporter, overnight | inhibition, % at 20 µM | 360,000 compounds, 1.7% hits | AID 588405, 2011;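 active = inhibition of at least 50% at 20 µM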
# KKLEB tox – cytotoxicity in KKLEB CF airway cells, primary screen, cytotoxicity control for CF NF-kB inhibitor project, cell-based, uHTS, fluorescence assay plates | 360,000 compounds, 0.36% hits | KKLEB CF airway cells viability, ATPlite luminescence, overnight; hits give low values; cells stimulated with P. aeruginosa culture filtrate | activity change (cytotoxicity), % at 5 µM;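 active = corrected activity change at or below -50% at 5 µM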
# HIF-2a inh – HIF-2a reporter inhibitors, primary screen, luminescence, 786-0 RCC cells. 786-0 RCC cells HIF-2a reporter, luciferase luminescence, overnight. inhibition, % at 18.8 µM. 360,000 compounds, 0.72% hits. AID 624352, 2012;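 active = inhibition of the luminescence signal of 40% or more relative to plate controls, in a single-dose primary screen at 18.75 µM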
# CF NFkB inh – inhibitors of PAF-induced NF-kB signaling, primary screen, cell-based, GFP fluorescence, uHTS; KKLEB NF-kB-GFP reporter, GFP fluorescence overnight; inhibition, % at 5 µM; 360,000 compounds, 0.86% hits;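 active = at least 50% inhibition at 5 µM, scaled per plate between neutral and stimulator controls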;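 also: PAF is a Pseudomonas aeruginosa culture filtrate used as stimulus; plate controls were PAF-stimulated DMSO wells for no effect and unstimulated DMSO wells for full effect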
# Shn3 3UTR inh – reduction of Shn3 3'UTR firefly luciferase signal, primary screen, Schnurri-3 inhibitor project, cell-based, Clone20 osteoblasts, set 2; inhibition, % at 12.5 µM; Clone20 osteoblast Shn3 3'UTR firefly luciferase, 24 h; AID 588674, 2011; 360,000 compounds, 0.52% hits;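 active = mean inhibition of at least 75% with every replicate also reaching 75%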;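 also: 0% = median of neutral control wells and 100% = pilot-screen positive control compound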
# TRPM1 prom inh – inhibitors of MITF-dependent TRPM1 promoter reporter, primary screen, cell-based, SK-MEL-5, single point, luciferase; SK-MEL-5 TRPM1 promoter luciferase, 24 h; inhibition, % at 12.5 µM; 330,000 compounds, 0.83% hits;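 active = mean inhibition across replicates of 60% or more, whatever share of single replicates reaches that level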
# CF NFkB conf – inhibitors of PAF-induced NF-kB signaling, retest, confirmation, cell-based, GFP fluorescence, single concentration; shares compounds with CF NFkB inh; KKLEB CF airway cells, overnight; inhibition, % at 5 µM; 1,300 compounds, 64% hits; AID 602472, 2012; in the data active = inhibition above about 40%;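 also: stimulus PAF is a Pseudomonas aeruginosa filtrate and not platelet activating factor; plate controls were DMSO wells with stimulus for no effect and unstimulated DMSO wells for full effect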
# Mdm2 MdmX conf – retested Mdm2-MdmX interaction blockers, confirmation, cell-based, luminescence, single concentration, set 2. 740 compounds, 99% hits. shares compounds with HIF-2a inh. SaOS-2 split-luciferase Mdm2/MdmX complementation. inhibition, % at 8 µM;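 active = mean inhibition of the luminescence signal across two replicates at or above 26 percent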
# Target sequence (O15151 whole entry, looked up): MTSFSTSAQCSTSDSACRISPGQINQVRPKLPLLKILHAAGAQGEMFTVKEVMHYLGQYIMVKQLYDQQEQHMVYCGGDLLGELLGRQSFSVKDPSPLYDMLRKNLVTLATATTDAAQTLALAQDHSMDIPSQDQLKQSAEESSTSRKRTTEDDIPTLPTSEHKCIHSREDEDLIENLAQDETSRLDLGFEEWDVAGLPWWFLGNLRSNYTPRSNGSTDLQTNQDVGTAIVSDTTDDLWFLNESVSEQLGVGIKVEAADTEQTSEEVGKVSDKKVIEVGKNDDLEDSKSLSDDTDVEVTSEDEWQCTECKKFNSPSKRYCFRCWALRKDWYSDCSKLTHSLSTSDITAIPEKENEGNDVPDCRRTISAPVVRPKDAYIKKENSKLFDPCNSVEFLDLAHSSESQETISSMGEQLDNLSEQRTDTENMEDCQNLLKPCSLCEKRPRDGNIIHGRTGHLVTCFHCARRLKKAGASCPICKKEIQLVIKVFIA
# Target sequence (Q00987 whole entry, looked up): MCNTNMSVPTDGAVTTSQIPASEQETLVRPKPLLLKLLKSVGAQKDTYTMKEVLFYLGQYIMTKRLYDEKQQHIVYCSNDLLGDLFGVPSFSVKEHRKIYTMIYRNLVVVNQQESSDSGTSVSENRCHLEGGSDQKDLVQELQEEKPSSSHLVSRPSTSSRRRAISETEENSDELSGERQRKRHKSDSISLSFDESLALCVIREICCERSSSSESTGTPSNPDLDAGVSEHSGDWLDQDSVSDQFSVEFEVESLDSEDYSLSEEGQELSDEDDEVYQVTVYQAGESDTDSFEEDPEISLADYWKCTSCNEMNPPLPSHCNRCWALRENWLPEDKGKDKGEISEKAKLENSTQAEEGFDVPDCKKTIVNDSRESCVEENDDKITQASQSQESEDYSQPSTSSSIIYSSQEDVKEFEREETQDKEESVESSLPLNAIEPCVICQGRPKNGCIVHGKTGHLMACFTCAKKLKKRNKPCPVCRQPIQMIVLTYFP
# HIF-2a conf – HIF-2a reporter inhibitor retest, confirmation, luminescence, 786-0 RCC cells; shares compounds with HIF-2a inh; inhibition, % at 18.8 µM; HIF-2a luciferase reporter luminescence, overnight; AID 651580, 2012; 1,800 compounds, 56% hits;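 active = mean inhibition across four replicates of at least 40 percent at the single tested concentration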
# HIF-1a cs – HIF-1a luciferase reporter signal reduction – MiaPaCa-2 cells, single concentration, counter-screen for HIF-2a inhibitor project, confirmation. shares compounds with HIF-2a inh. AID 651589, 2012. MiaPaCa-2 HIF-1a luciferase reporter, desferoxamine, overnight. inhibition, % at 18.8 µM. 1,800 compounds, 72% hits;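 active = mean inhibition of the reporter signal across four replicates at the single tested dose of 50% or more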
# The depositor's hits bear a star; ? = inconclusive; · = no result given. An excerpt weighted towards active compounds, which were near 2.8% of everything screened.
SMILES,Peg3 promoter,KKLEB tox,HIF-2a inh,CF NFkB inh,Shn3 3UTR inh,TRPM1 prom inh,CF NFkB conf,HIF-2a conf,HIF-1a cs,others
Cc1cc(Sc2nnc(N)s2)c2ccccc2n1,7,-27,41*,89*,?,48,-7,32,1,
COc1cc(-c2nc(-c3ccc(NC(=O)c4ccc5c(c4)OCO5)cc3)no2)cc(OC)c1OC,-77,-49,-138,58*,4,-1,42*,·,·,Mdm2 MdmX conf=88*
C=C1C(=O)OC2CC1C(O)CC(C)=CCCC(C)=CC(O)CC2C (stereo not drawn),98*,-40,94*,81*,96*,95*,97*,98*,107*,
COc1ccc(CN2C(=O)c3cccnc3C2=O)cc1S(=O)(=O)N(C)c1ccc(C)cc1,12,14,16,-7,-1,10,·,·,·,
COc1ccc(CNCCS(=O)(=O)NCc2ccc(OC)cc2)cc1,-5,19,16,-27,1,2,·,·,·,
N#Cc1c(Oc2ccc3ccccc3c2)sc(C(=O)c2ccccc2)c1N,48,-15,42*,51*,8,22,-102,17,-82,
CN(c1ccccc1)c1ccc(/C=C/[N+](=O)[O-])cc1,103*,-9,92*,65*,94*,92*,-23,85*,105*,
O=C(Cn1ncc(Cl)c(Cl)c1=O)c1ccc2c(c1)OCCO2,90*,-38,81*,79*,12,50,-2,40,103*,Mdm2 MdmX conf=103*
CC1(C(=O)NS(=O)(=O)c2ccc(Br)cc2)CCN1C(=O)CCC1CCCC1 (stereo not drawn),0,3,11,-9,61,·,·,·,·,
COc1ccccc1/C=N/NC(=O)C(=O)Nc1ccccc1OC(F)(F)C(F)F,4,-3,8,-6,-1,-7,·,·,·,
COc1cccc(C(C(=O)NCc2ccccc2)N(C(=O)c2csnn2)C2CC2)c1 (stereo not drawn),6,-7,6,9,0,-2,·,·,·,
CC(=O)c1ccc(-c2cnc3c(NC=O)cc(-c4ccc(C(=O)NC5CC5)cc4)cn23)cc1,63*,-30,39*,56*,41,·,61*,37,94*,
CCN(C(=O)Cc1c(C(=O)O)n(CC)c2ccccc12)c1cccc(C(F)(F)F)c1,17,19,9,4,-4,0,·,·,·,
Cc1ccc(-n2nnc3c(=O)oc4ccccc4c32)cc1,49,1,52*,18,7,52,·,15,30,
CC(/C=N/n1c(-c2cccnc2)n[nH]c1=S)=C\c1ccccc1,8,14,-7,12,11,-8,·,·,·,
C[C@@H]1CC=C[C@H]2[C@H]1C(=O)N(Cc1ccccc1)[C@H]2c1ccc2ccccc2c1Br,33,-35,42*,74*,9,-1,54*,23,72*,
O=C(Nc1cccnc1)c1cn(-c2ccccc2)nc1-c1cccs1,-116,1,-190,8,-19,-56,·,·,·,
C/C(=N\OC(=O)c1ccc(Br)cc1)c1ccccn1,-102,5,-23,-5,19,2,·,·,·,
BrC(=C\c1ccccc1)/C=N/n1cnnc1,111*,-10,61*,58*,52,83*,-77,23,97*,
CCOC(=O)C1CCN(C(=O)c2ccc(C)o2)CC1,18,9,3,-8,2,6,·,·,·,
COc1ccccc1-c1cc(C(F)(F)F)nc(S(C)(=O)=O)n1,105*,-47,78*,69*,97*,92*,40*,68*,105*,Mdm2 MdmX conf=102*
CC(=O)C1=C(c2ccccc2)NC(=O)NC1c1cccs1 (stereo not drawn),6,6,14,-24,2,-3,·,·,·,
COc1ccccc1NC(=O)CSc1nncs1,0,-2,9,-33,2,3,·,·,·,
Cc1cc(N)ccc1-n1nc2ccccc2n1,-53,7,5,-8,-21,2,·,·,·,
COc1ccc(-c2ccc(CN3C(C)C(=O)N(Cc4cn(CCC5OCCO5)nn4)CCS3(=O)=O)cc2)cc1OC (stereo not drawn),2,15,12,0,9,·,·,·,·,
SMILES,Peg3 promoter,KKLEB tox,HIF-2a inh,CF NFkB inh,Shn3 3UTR inh,TRPM1 prom inh,CF NFkB conf,HIF-2a conf,HIF-1a cs,others
COc1ccc(C(=O)N/C(=C/c2cccs2)c2nc3ccccc3[nH]2)cc1OC,-7,-2,-12,-10,-9,-6,·,·,·,
O=C(Nc1ccc2nc3n(c(=O)c2c1)CCCCC3)c1cc([N+](=O)[O-])ccc1F,108*,-46,46*,71*,96*,67*,12,20,105*,
O=C(NCCC1=CCCCC1)c1coc(=O)c(Br)c1,81*,11,65*,85*,42,3,93*,-10,64*,
COCc1ccc(CN2CCC(n3nccc3NC(=O)CCOc3ccccc3)CC2)o1,17,-8,9,9,7,11,·,·,·,
N#CC(C#N)=C1C=CC=CN1/C(=C\c1ccco1)C(=O)c1ccccc1,99*,-35,91*,96*,96*,104*,68*,98*,105*,
CCCc1cc(=O)[nH]c(SCC(=O)N2N=C(c3ccc(Cl)cc3)CC2c2ccco2)n1 (stereo not drawn),13,1,40*,-2,-2,-2,·,-16,82*,
C=C1C(=O)C2=CC1CCC(=O)C1(C)CCC(OC(C)=O)C(C)(C)C1CC2O (stereo not drawn),99*,9,86*,83*,84*,·,83*,95*,105*,
O=C1C=CC2C3C(=O)N(c4ccccc4)C(=O)C3C1N2Cc1ccccc1 (stereo not drawn),102*,-17,86*,80*,?,96*,-178,98*,104*,
CCCCCCCC/C=C\CCCCCCCC(=O)O,2,7,-2,14,-29,0,·,·,·,

# Assay outcomes from PubChem BioAssay.
